Where “and” joins values, the source holds several entries; their conditions need not be identical. Equal entries are not always repeated. Records with an inconclusive call do not appear. Calls of active or inactive are those of the source. The calls were made as follows, unless noted: active = hit-call score of the fitted dose curve at least 0.9, where 1 is the maximum; inactive = score below 0.9.
Assays:
THRB (gene 7068) = THRB (gene 7068) (UniProt P10828); assay: TOX21_TRB_BLA_Agonist_Followup_ratio: Tox21 Thyroid Hormone Receptor beta Agonism Beta-lactamase (BLA) Follow-Up Assay, Ratio (AID 2283954; active = hit-call score of the fitted dose curve at least 0.9, where 1 is the maximum)
In short: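 Agonist mode: compounds (11-point, triplicate) incubated 18 h with HEK293T cells carrying GAL4-DBD/human TRβ-LBD and UAS-β-lactamase. Blue/green (460/530 nm) FRET ratio read after 2 h CCF4-AM loading; CellTiter-Glo viability run in the same plates.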

[1] = CCTE_Shafer_MEA_acute_firing_rate_mean: CCTE's Neural Acute Assay for Mean Firing Rate, Shafer Lab (AID 2284009);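 also: analyzed for loss of signal so actives lower firing rate relative to DMSO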
In short: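 Rat cortical neuron cultures matured to DIV 13 or 15, equilibrated 20 min at 37 C, then recorded 40 min for baseline. Compound (0.03-40 uM) added and a further 40 min recorded; percent change in mean firing rate calculated per well.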

[2] = CCTE_Shafer_MEA_acute_burst_duration_mean: CCTE's Neural Acute Assay for Mean Burst Duration, Shafer Lab (AID 2284014);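 also: hits are decreases in mean burst duration relative to DMSO controls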
In short: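 Rat cortical cultures, DIV 13/15; 40 min baseline, then 40 min with compound (0.03-40 uM), 37 C. Spikes: 300-5000 Hz band-pass, 8x rms threshold. Read-out: % change in mean single-electrode burst duration, DMSO-referenced, loss direction.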

[3] = CCTE_Shafer_MEA_acute_per_burst_spike_number_mean: CCTE's Neural Acute Assay for Average Number of Spikes Per Burst, Shafer Lab (AID 2284015);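 also: hits are decreases in mean spikes per burst versus baseline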
In short: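 Primary rat cortical neurons on 48-well MEA plates, treated on DIV 13 or 15 at 0.03-40 uM. Spontaneous activity recorded 40 min before and 40 min after compound at 37 C; percent change in mean spikes per single-electrode burst per well, fitted in the loss direction versus DMSO.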

[4] = CCTE_Shafer_MEA_acute_burst_percentage_mean: CCTE's Neural Acute Assay for Percentage of Spikes in a Burst, Shafer Lab (AID 2284017);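 as to AC50: curve fitted for loss of signal so potency reflects decreased burst percentage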
In short: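 Primary rat cortical neurons on 16-electrode MEA wells; 40 min baseline recorded at DIV 13 or 15, then 40 min after compound (0.03-40 uM) at 37 C. Well-mean fraction of spikes in single-electrode bursts; percent change from baseline, DMSO as negative control.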

[5] = CCTE_Shafer_MEA_acute_burst_percentage_std: CCTE's Neural Acute Assay for Standard Deviation of Burst Percentage, Shafer Lab (AID 2284018);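 also: fitted in the negative direction so actives lower burst percentage SD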
In short: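 Rat primary cortical neurons on 48-well MEAs, DIV 13 or 15, 37 C. 40-min baseline then 40-min recording with compound (0.03-40 uM); well-level SD of per-electrode burst spike percentage, expressed as percent change from baseline.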

[6] = CCTE_Shafer_MEA_acute_per_network_burst_spike_number_mean: CCTE's Neural Acute Assay for Average Number of Spikes in a Network Burst, Shafer Lab (AID 2284019)
In short: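 Rat cortical cultures, DIV 13/15; spike threshold 8x rms noise, 300-5000 Hz band-pass, 12.5 kHz sampling; wells need >/= 10 active electrodes. Compound 0.03-40 uM, 40 min, 37 C; % change vs own baseline, DMSO negative control.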

[7] = CCTE_Shafer_MEA_acute_per_network_burst_spike_number_std: CCTE's Neural Acute Assay for Standard Deviation of Number of Spikes in a Network Burst, Shafer Lab (AID 2284020);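 also: fitted for decrease in spike-number SD versus DMSO so actives lower it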
In short: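 Rat cortical cultures, DIV 13/15, 37 C; 20-min stabilisation, 40-min baseline, compound 0.03-40 uM, 40-min re-record. Spikes detected at 8x rms noise (300-5000 Hz band-pass). Readout: % change from baseline in per-burst spike-number SD.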

[8] = CCTE_Shafer_MEA_acute_per_network_burst_electrodes_number_mean: CCTE's Neural Acute Assay for Mean Number of Electrodes in a Network Burst, Shafer Lab (AID 2284021);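 also: curves fitted for decreases only so hits reduce electrodes per burst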
In short: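 Rat primary cortical neurons on 16-electrode MEA wells were recorded 40 min at baseline on DIV 13 or 15, then 40 min after compound (0.03-40 uM), at 37 C. Value is percent change per well, fitted in loss direction versus DMSO.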

[9] = CCTE_Shafer_MEA_acute_network_burst_percentage: CCTE's Neural Acute Assay for Percentage of Network Bursts, Shafer Lab (AID 2284022);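 also: curves fitted for loss so actives lower network burst percentage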
In short: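 Primary rat cortical neurons on 16-electrode MEA wells, treated on DIV 13 or 15 with compound (0.03-40 uM); 40-min baseline and 40-min post-exposure recordings at 37 C. Value is percent change in spikes within network bursts versus baseline, DMSO negative control.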

[10] = CCTE_Shafer_MEA_acute_cross_correlation_HWHM: CCTE's Neural Acute Assay for Cross Correlation at Half Width at Half Maximum, Shafer Lab (AID 2284026);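 also: percent change per well from pre-dose baseline in spike cross-correlogram half width; hits are a decrease in cross-correlogram half width relative to DMSO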
In short: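 Primary rat cortical neurons on 16-electrode MEA wells; 40-min baseline on DIV 13 or 15, then 40-min recording with compound (0.03-40 uM) at 37 C. HWHM of spike cross-correlogram expressed as percent change from baseline per well, DMSO reference.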

[11] = CCTE_Shafer_MEA_acute_synchrony_index: CCTE's Neural Acute Assay for Synchrony, Shafer Lab (AID 2284027);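 also: network synchrony index of spontaneous spiking in primary rat cortical neurons on MEAs; fitted for loss of signal so actives lower synchrony relative to DMSO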
In short: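 Acute exposure of rat primary cortical neurons (DIV 13 or 15) at 0.03-40 uM. Synchrony index, 40 min before vs after, as % change relative to DMSO control.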

[12] = CCTE_Shafer_MEA_dev_AB: CCTE's Alamar Blue Assay for Cytotoxicity in the Neural Network Formation Assay, Shafer Lab (AID 2284083; active = hit-call score of the fitted dose curve at least 0.9, where 1 is the maximum;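 also: resazurin reduction fluorescence as viability of cultured neurons; twelve days of exposure from plating with re-dosing on DIV 5 and 9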)
In short: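 Rat cortical primary cultures, 1.5 x 10^5 cells/well on MEA; continuous compound exposure over 12 days of network development, re-dosed with full medium change DIV 5 and 9. Alamar Blue fluorescence; loss of signal = cytotoxicity vs DMSO baseline.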

[13] = CCTE_Shafer_MEA_acute_LDH: CCTE's Lactate Dehydrogenase Assay for Cytotoxicity in the Neural Acute Assay, Shafer Lab (AID 2284086; active = hit-call score of the fitted dose curve at least 0.9, where 1 is the maximum;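 also: active means LDH release rises above DMSO vehicle level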)
In short: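 Cytotoxicity readout: spectrophotometric LDH activity in supernatant of rat primary cortical neurons, post-plating day 13 or 15, sampled after 40 min compound exposure; signal gain relative to DMSO baseline.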

[14] = CCTE_Mundy_HCI_hN2_NOG_NeuriteCount: CCTE's Neurite Outgrowth Assay in human hN2 cells for Neurite Count, Mundy Lab (AID 2284219; active = hit-call score of the fitted dose curve at least 0.9, where 1 is the maximum)
In short: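 In this morphology assay, hNP1-derived neurons received test chemical 2 h post-plating and were fixed two days later in warm paraformaldehyde/sucrose containing Hoechst 33342. Neurites, labelled by rabbit anti-βIII-tubulin (1:800) and Alexa Fluor-488 (1:500), were counted automatically.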

[15] = CCTE_Mundy_HCI_hN2_NOG_NeuriteLength: CCTE's Neurite Outgrowth Assay in human hN2 cells for Neurite Length, Mundy Lab (AID 2284220; active = hit-call score of the fitted dose curve at least 0.9, where 1 is the maximum)
In short: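 Read-out is neurite length from high-content imaging of βIII-tubulin/Alexa Fluor-488-labelled neurons, referenced to DMSO controls.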

[16] = CCTE_Mundy_HCI_hNP1_Pro_ResponderAvgInten: CCTE's Proliferation Assay in human neuroprogenitor cells, Mundy Lab (AID 2284224; active = hit-call score of the fitted dose curve at least 0.9, where 1 is the maximum;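 also: human neural progenitor cells hNP1 derived from WA09 embryonic stem cells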)
In short: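 Proliferation read as average intensity of BrdU-positive cells, imaged at 26.25 h post-dosing: chemical exposure started after 40–44 h culture, BrdU during final 4 h, paraformaldehyde fixation. Positive-direction fit relative to DMSO.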

[17] = CCTE_Mundy_HCI_Cortical_NOG_NeuronCount: CCTE's Neurite Outgrowth Assay in rat cortical cells for Neuron Count, Mundy Lab (AID 2284236; active = hit-call score of the fitted dose curve at least 0.9, where 1 is the maximum;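 also: neurons counted by imaging betaIII-tubulin and Hoechst stained cortical cells; cells exposed to compound for about 48 hours before fixation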)
In short: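 Read-out: neuron number by high-content imaging of betaIII-tubulin (Alexa Fluor-488) and Hoechst-labelled rat primary cortical cells.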

[18] = CCTE_Mundy_HCI_hNP1_Casp3_7: CCTE's Caspase-Glo 3/7 Assay in human neuroprogenitor cells for Apoptosis, Mundy Lab (AID 2284240)
In short: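 Luminescent caspase-3/7 readout, 26.5 h post-dose, in human neural progenitor cells from WA09 embryonic stem cells. Cells grew 40–44 h at 37 °C, 5% CO2 before chemical addition. Activity analysed as signal increase over DMSO baseline.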

[19] = CCTE_Mundy_HCI_Cortical_Synap_Neur_Matur_NeuronCount: CCTE's Synaptogenesis and Neurite Maturation Assay in rat cortical cells for Neuron Count, Mundy Lab (AID 2284242; active = hit-call score of the fitted dose curve at least 0.9, where 1 is the maximum;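 also: hits reduce neuron count versus DMSO baseline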)
In short: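 Measured at DIV 12: fluorescently labelled neurons (Hoechst nuclei, MAP2) in rat primary cortical cultures, counted by high-content imaging. AraC suppressed glia from DIV 5; DMSO served as negative control.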

Measured: AC50

Sequence of THRB (gene 7068) (P10828 whole entry, looked up, the tested form may be a part): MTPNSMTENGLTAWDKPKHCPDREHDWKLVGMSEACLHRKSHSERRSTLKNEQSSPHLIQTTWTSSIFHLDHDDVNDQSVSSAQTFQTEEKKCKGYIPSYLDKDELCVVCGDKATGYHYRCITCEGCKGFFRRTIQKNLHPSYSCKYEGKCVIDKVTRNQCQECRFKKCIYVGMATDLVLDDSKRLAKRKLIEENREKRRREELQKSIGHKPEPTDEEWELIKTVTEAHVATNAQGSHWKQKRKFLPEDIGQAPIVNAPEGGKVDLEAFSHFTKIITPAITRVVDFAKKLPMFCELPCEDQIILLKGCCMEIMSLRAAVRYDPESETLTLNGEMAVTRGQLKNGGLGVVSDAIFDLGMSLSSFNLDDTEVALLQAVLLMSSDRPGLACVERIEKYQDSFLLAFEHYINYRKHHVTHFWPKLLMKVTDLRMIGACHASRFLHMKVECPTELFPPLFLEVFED

CC(C)(C)CC(C)(C)c1ccc(O)c(Cc2ccc(Cl)cc2Cl)c1
inactive: THRB (gene 7068)

CN(C)C(=O)C(CCN1CCC(O)(c2ccc(Cl)cc2)CC1)(c1ccccc1)c1ccccc1
inactive: [6] | [7] | [8] | [9] | [13]
active: [1] 0.291 µM | [2] 0.147 µM | [3] 0.165 µM | [4] 2.27 µM | [5] 0.068 µM | [10] 2.31 µM | [11] 2.29 µM | [12] 5.74 µM and 5.44 µM and 5.02 µM | [14] 16 µM | [15] 15.8 µM | [16] 50 µM | [17] 12.9 µM | [18] 16.5 µM | [19] 8.36 µM

Cc1c(O)cccc1C(=O)N[C@@H](CSc1ccccc1)[C@H](O)CN1C[C@H]2CCCC[C@H]2C[C@H]1C(=O)NC(C)(C)C
active: [12] 10.1 µM | [16] 13.8 µM | [17] 25 µM | [18] 18.7 µM | [19] 4.18 µM

CC1(C)S[C@@H]2[C@H](NC(=O)[C@H](N)c3ccc(O)cc3)C(=O)N2[C@H]1C(=O)O
not listed: THRB (gene 7068) | [12] | [19]
inactive: all other assays above

Cc1cc(-n2c(=O)[nH]c(=O)n(C)c2=O)ccc1Oc1ccc(S(=O)(=O)C(F)(F)F)cc1
inactive: THRB (gene 7068)
